According to the supplement of paper PMC6555819:

Tests used:
Assay in all cases: PBM binding z-score (relative to random genomic background probes); higher = stronger binding; sequences stand for … in GC…GCGATTGACAGCGTAGAATGAAGG
[1] = tested on: RARb homodimer (NR concentration 270 nM)
Procedure, shortened: (§1)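 Ligand-free nuclear receptor dimers were bound for 1 h to custom Agilent 4×180K protein-binding microarrays. Detection used antibodies against each partner (one per run). Binding z-scores rest on regression-normalized fluorescence, with random background probes as the reference.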

[2] = tested on: RARg:RXRa (NR concentration 270 nM, RXRa partner concentration 90 nM)
Procedure, shortened: as §1

[3] = tested on: RARg homodimer (NR concentration 270 nM)
Procedure, shortened: as §1

[4] = tested on: RXRa DBDmut IVT, anti-RXR (DBD mutation: RXRa K156A/R161A, NR concentration 90 nM)
Procedure, shortened: as §1

[5] = tested on: RXRa homodimer (NR concentration 180 nM)
Procedure, shortened: as §1

[6] = tested on: THRa:RXRa (NR concentration 90 nM, RXRa partner concentration 90 nM)
Procedure, shortened: as §1

[7] = tested on: THRa homodimer (NR concentration 90 nM)
Procedure, shortened: as §1

[8] = tested on: VDR homodimer (NR concentration 270 nM)
Procedure, shortened: as §1

Sequence	PBM binding z-score [1]	PBM binding z-score [2]	PBM binding z-score [3]	PBM binding z-score [4]	PBM binding z-score [5]	PBM binding z-score [6]	PBM binding z-score [7]	PBM binding z-score [8]
ATATGTAGGTTAGCTGGGGTCATCCAGACTAGGC	4.24	4.41	3.52	1.31	5.97	5.2	3.24	4.34
CCTACTGTGCCATCAGGTCATTGATATCAACGTT	2.98	2.18	1.93	1.69	1.53	3.64	3.95	2.39
CCTCGGAGGCCAACAGGAGGTCAGAGCTGCCAGA	3.63	4.76	3.41	-0.221	2.34	2.41	0.431	0.821
TCTTCTAGGTCAACGATGGTCAGCTAATCTGCTA	3.76	4.37	5.58	1.9	3.09	3.55	2.17	0.674
ATCTCTAGGTAAAAGTTCAGTAAATCCCGAGGAT	2.41	1.83	1.94	0.937	1.61	1.38	0.269	2.01
GGAACGAGGGCATTAGAGTTGATAGCATGGCGAT	0.848	1.11	1.65	2.84	0.695	2	-0.303	2.49
TCTGCTAGGTCAACGATGGTTAGCTAATCTGCTA	2.99	3.97	5.29	1.1	2.75	2.9	0.466	-0.391
ACTAGTTAGTCAGCTGAGGTCACACACAATTCGG	4.4	3.65	3.31	1.91	4.01	4.76	5.46	3.81
TCTTGTAGATCAATAGAGGTTAAGAATGTGCGCT	1.06	0.814	0.559	0.783	1.38	2.15	-0.391	0.277
TAGCCTAGGTCATTGGGCCGGTATAGTACGCATC	2.86	3.58	4.08	0.933	2.62	2.67	0.961	1.35
TCTATTAGTTGAAGGGCAACAGACGAGTCCGTTT	1.14	0.634	0.745	1.68	0.567	0.209	0.0682	1.55
TGAATGAGGTTATAAGAACAGGGAACGTTGCAAA	-0.0181	1.21	1	0.468	1.89	1.62	0.00377	0.365
TCGGGTAGGTTAGTCGGGGCATTCAGCCAACATA	1.24	0.503	0.704	0.58	0.0388	1.57	1.21	1.08
GCATAGAGGTAATACAAGGTGAAAGTCCGATTGT	1.08	0.816	0.537	0.392	0.977	4.44	0.985	0.216
GTACCAAGGTGAATAGGTCTTTGATGAGTAGGCG	1.13	1.15	0.913	0.00774	0.832	1.3	0.641	0.178
TCTGCTAGGTCAACGCTGGTCAGCTAATCTGCTA	3.46	4.21	5.26	0.991	2.33	3.52	0.43	-0.576
TCTAGTTGGTCAAAGGTCACAGACTCGAAATGCG	5.18	7.34	6.39	1.36	8.58	4.16	1.98	2.22
CCTACGGGGCCATCAGGTCATTGATATCAACGTT	3.1	3.1	2.83	0.971	2.02	3.6	2.97	2.45
GCTAGCAGCCCATTTGGGTCACTCAATGACGGGC	1.07	0.319	0.556	-0.892	0.587	1.24	0.119	-0.375

Sequence	PBM binding z-score [1]	PBM binding z-score [2]	PBM binding z-score [3]	PBM binding z-score [4]	PBM binding z-score [5]	PBM binding z-score [6]	PBM binding z-score [7]	PBM binding z-score [8]
ATCTCTAGGTAAAAGTTCAGTGGATCCCGAGGAT	2.32	2.02	2.08	0.861	1.53	1.2	0.272	1.72
TAACCTAGGTCATTGGGCCAGTATAGTACGCATC	3.46	4.58	4.75	2.44	3.95	3.19	1.52	2.14
CATCCAAGGTCAAGGTCAGTGAAAGAGACTCGAA	5.3	6.9	7.48	3.81	6.28	4.48	3.62	3.23
CGAACTAGGTCATAACAGGACAGTGAAGGATGAT	2.36	3.28	3.91	1.66	2.37	4.04	0.443	0.892
GCTTACGGGGCAAAGGTTATAGCATGAATAGAAT	1.58	3.73	1.43	1.11	4.42	1.89	-0.425	-0.046
TCTTGTAGATCAAGCAGGTTAAGAAGGCCTGAGT	0.0999	-0.137	-0.293	0.295	0.317	0.354	-0.512	0.00431
CGTCAAAGTTCAACTAAAGTAACGTAAAGCACGC	4.13	5.9	6.97	4.67	5.02	2.61	0.0523	3.56
TAGCCTAGGTCATGGGCCAGTATTCCACGCGAAC	2.79	4.27	4.6	0.71	3.8	2.99	1.33	0.208
CGAACTAGGTCAAGGACAGTGCATCTCCGCACGC	3.51	4.21	4.75	1.45	2.72	3.28	2.03	0.69
CCTTACGGGTCAAGGTTATAGTACGGGTGGTACG	3.37	4.78	4.42	1.09	5.14	3.08	1	1.71
TAGCCTAGGTCATTGGGCCAGTACAGTACGCATC	3.02	3.95	4.57	1.77	3.3	2.91	0.878	1.28
CCTACTGGGGCATTCAGAGGTCATTGATCATATG	4.07	5.17	3.71	0.683	3.72	3.43	1.19	3.38
TCTTGTAGACCAACAGGAGGTTAAGAAAGATCGA	0.694	0.411	0.151	0.322	0.799	0.789	-0.614	-0.388
CCTAGCAGGCCAATCTGAGTCACTCAAGGCTTGA	-0.614	-0.539	-0.118	0.122	-0.769	-0.175	-0.499	-0.793
TCGAGTAGGTTAGGGGCATTTAGAATGGCGTCGA	0.875	0.265	0.0778	0.475	0.534	0.793	0.327	0.777
ATCTGTAGGTAAGACTCAGTTCAGTGAAGAACGC	0.419	0.15	-0.0533	0.0968	0.114	0.687	0.0437	0.939
CCGACTGGGGCATAGGTTACCATACTCAGTACGA	0.786	0.922	0.833	-0.223	1.03	0.28	-0.456	-0.332
TCTCGGAGGACATGAAAGGTCAGAGCTCGACATC	4.53	4.22	4.21	1.18	3.67	3.34	0.586	0.768
ATCTCTAGGTAAAGATAGTTCGGTGAATGCAAAT	-0.015	0.125	0.491	0.0249	-0.171	0.322	0.197	0.151

Sequence	PBM binding z-score [1]	PBM binding z-score [2]	PBM binding z-score [3]	PBM binding z-score [4]	PBM binding z-score [5]	PBM binding z-score [6]	PBM binding z-score [7]	PBM binding z-score [8]
TCGAGTAGGTTTGGGGCATTCAGAATGGCGTCGA	0.408	-0.658	-0.913	0.194	-0.158	0.0533	0.0117	-0.0123
CGTCAAAGTTCAACTATGGTAACGTAAAGCACGC	4.39	5.88	6.65	4.74	4.82	3.57	0.175	4.04
ATCTCTAGGCAACAAGTTCAGTGAAAGAGAGGAC	1.5	0.455	0.889	0.344	0.308	0.961	0.49	2.1
ACTTACGGGTCAACGAGGTAATAGCACGCGTATA	3.07	5.4	5.19	2.15	6.11	4	0.859	1.79
TCATATAGGTAGATGCTAGGTGAAAGTCCGATCT	0.362	0.127	0.207	1.14	0.611	0.969	0.547	0.276
TTACCAAGGAGAAAGGTCGTTGATGCACGCCTTG	1.55	1.43	0.929	0.362	2.29	1.48	-0.13	1.17
TCATATAGTTAAACAGGTGAAAGTCCGTAAGTTA	0.84	0.464	0.347	1.57	1.04	0.679	0.485	0.667
AGTCAACGTTCACTAGGTAACGTAAGATTCAGCT	0.0524	0.418	0.444	0.205	0.197	0.401	0.11	-0.293
CCTAGCAGGCCACTCTGGGTCACTCAAGGCTTGA	2.05	1.36	1.45	0.0538	0.851	3.4	0.412	0.081
CCGACTGTGGCAAGGTTACCATAACGCACAGCCA	1.13	0.293	0.461	0.0244	0.97	1.2	0.526	0.243
CGAACTAGGTCAAGGACAGTGAGTCTCCGCACGC	3	3.43	4.13	1.02	2.28	3.1	1.85	0.408
GATACAGGGTCAAGGCCATAGTACGCGTATTGAT	3.69	5.34	5.15	2.44	5.52	3.54	1.52	2.22
TCGAGTAGGTTACGGGCATTCAGAATGGCGTCGA	0.362	0.594	0.594	-0.00223	0.855	0.116	-0.913	-0.716
CCTAGTTGCTCAAGGTCACACACGCTATAGGTAC	4.14	4.56	4.78	2.19	4.8	4.05	4.51	4
CGTCCAAGGTCAAAGGAGGTCAGTGAAGACAGAT	5.57	6.67	7.08	3.52	6.32	5.42	2.98	4.01
CCTTACGGGTCACTCCAGGTTATAGGATCGGAGT	3.21	4.55	4.56	1.45	4.79	4.95	0.641	1.51
CGTCCAAGGTCATAGGAGGTCAGTAAAGACAGAT	5.26	6.85	7.38	4.16	6.73	5.25	3.1	4.5
TTACCAAGGTGAAAGGTCGCTGATGCACGCCTTG	2.77	4.17	2.3	0.982	5.52	3.19	0.725	0.555
TCTAGTTGCTCACGGAGGTCACACACGACGGGTA	4.16	4.02	3.73	1.11	4.32	3.46	2.22	2.06
